Reference: PubChem BioAssay AID1626 (SRMLSC, 2009)
Hit rate of the full screen: of about 220,000 compounds, about 2,000 (0.91%) were called active. Inconclusive results (about 2%) are left out. A selection follows. Potency and affinity values are given separately. Unmarked numbers belong to inactive results. Rule as the data show it: inconclusive = inhibition above about 80% without an active follow-up result; inactive = below that; test concentration not stated here.

Experiment: M. tuberculosis H37Rv growth inhibitors, H37Rv strain (AID 1626);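 also: bacteria incubated seven days before Alamar blue readout; 0% = bacteria only wells and 100% = bacteria with antibiotic wells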
Settings: hits give high values, concentration not given here

Going from `NC(=S)NC1CC2C=CC1C2` (stereo unspecified) to `COc1ccc(NC(=O)NC23CC4CC(CC(C4)C2)C3)cc1OC`, the inhibition rises from -6.06% to 25.7%.

Compared with `CN1CCN(S(=O)(=O)c2cccc(C(=O)Nc3nccs3)c2)CC1`, `CCn1nccc1C(=O)Nc1nccs1` is higher in inhibition: -4.26% for the first, -3.43% for the second.

Compared with `O=C1NC(=O)/C(=C/c2cccc(O)c2)N1`, `CC(=O)C1=C(C)NC(=O)CC1c1ccc(F)cc1` (stereo unspecified) is lower in inhibition: 8.98% for the first, -1.68% for the second.

Going from `O=C(Cc1ccccc1)Nc1ccc(SC(F)F)cc1` to `O=C(COC(=O)Cc1ccccc1F)Nc1ccc(SC(F)F)cc1`, the inhibition rises from 1.19% to 91.8%.

Compared with `O=C(O)CC/C(=N/NC(=O)c1cccs1)c1ccccc1`, `O=C(NC1CCCC1)C(c1ccccc1)N(Cc1ccco1)C(=O)Cc1cccs1` (stereo unspecified) is lower in inhibition: 7.05% for the first, 2.16% for the second.

Compared with `COc1ccc(C[C@H]2CN3C(=NC[C@H]3C)N2CCNC(=O)CCC2CCCCC2)cc1`, `COc1ccc(C[C@H]2CN3C(=NC[C@@H]3C)N2CCNC(=O)CCC2CCCCC2)cc1` is higher in inhibition: -3.43% for the first, -3.39% for the second.

First: O=C(CCC1CCCCC1)NCCN1C2=NC[C@H](Cc3ccccc3)N2C[C@H]1Cc1ccc(O)cc1
Second: O=C(CCC1CCCCC1)NCCN1C2=NC[C@@H](Cc3ccccc3)N2C[C@H]1Cc1ccc(O)cc1
The inhibition of the first is lower: 9.81% for the first, 39.5% for the second.

Going from `NC(=O)c1nn(-c2ccccc2)nc1NC(=O)Cn1nnc(-c2ccccc2)n1` to `COC(=O)CN1C(c2ccccc2)=Nc2ccc(Cl)cc2C1c1ccccc1` (stereo unspecified), the inhibition falls from 9.3% to 0.35%.

First: Cc1ccc(CS(=O)(=O)Cc2ccc(C(=O)NCc3cccs3)o2)cc1
Second: NS(=O)(=O)c1ccc(CCNCc2cccs2)cc1
The inhibition of the first is higher: 3.64% for the first, 1.78% for the second.

Going from `CC(C)c1cccc(C(C)C)c1OCCCCN1CCCC1` to `CCCc1cc(=O)oc2c(CN3CCCC3)c(O)ccc12`, the inhibition falls from 10.1% to -6.61%.

Going from `O=C(CCn1cccc1)N1CCc2ccccc21` to `O=C(CCn1c(=O)[nH]c2ccccc2c1=O)Nc1ccccc1`, the inhibition falls from 6.64% to -7.56%.

Compared with `CCOC(=O)c1ccccc1NC(=O)COC(=O)C1=COCCO1`, `Cc1ccc(NC(=O)COC(=O)C2=COCCO2)cc1` is lower in inhibition: 71.3% for the first, 60.1% for the second.

First: CC(C)c1ccc(NC(=O)COC(=O)C2=COCCO2)cc1
Second: CC(C)(C)c1ccc(NC(=O)COC(=O)C2=COCCO2)cc1
The inhibition of the first is higher: 78.6% for the first, 74% for the second.

Compared with `NS(=O)(=O)c1ccc(NS(=O)(=O)c2ccc(NC(=S)Nc3ccccc3)cc2)cc1`, `CCOc1ccc(NC(=O)Nc2ccc(NC(C)=O)cc2)cc1` is lower in inhibition: 7.44% for the first, -1.52% for the second.

Compared with `COc1cc([N+](=O)[O-])ccc1NC(=O)/C=C\C(=O)O`, `O=C(O)/C=C/c1ccccc1[N+](=O)[O-]` is lower in inhibition: 2.65% for the first, -15.1% for the second.

First: COc1ccc(CC(=O)Nc2ccccc2N2CCCCC2)cc1OC
Second: CCc1ccc(NC2CC(=O)N(CCc3ccc(OC)c(OC)c3)C2=O)cc1 (stereo unspecified)
The inhibition of the first is higher: 6.94% for the first, 6.46% for the second.

Going from `Cn1cnnc1-c1cccc(NC(=O)c2cc(F)c(F)cc2Cl)c1` to `COC(=O)c1cccc(NC(=O)Nc2ccc(Cl)c(Cl)c2)c1`, the inhibition rises from -5.29% to 51.3%.

First: O=c1cc(C(F)(F)F)oc2c1ccc1ccccc12
Second: O=c1cc(C(F)F)oc2c1ccc1ccccc12
The inhibition of the first is lower: -2.31% for the first, 1.35% for the second.

Going from `COc1ccc(C(=O)C2CCCN(C(=O)c3cccnc3SC)C2)c(C)c1` (stereo unspecified) to `CCOCCCn1c(=S)[nH]c2cc(C(=O)N3CCN(C)CC3)ccc2c1=O`, the inhibition falls from -5.65% to -9.01%.

Compared with `COc1ccc(NC(=O)c2ccco2)cc1N`, `O=C(Nc1ccc(-c2noc(COc3ccccc3Cl)n2)cc1)c1ccco1` is higher in inhibition: -14.7% for the first, 0.69% for the second.

Going from `CCOC(=O)C1C(=O)CC(C)(O)C(C(=O)OCC)C1c1ccc(SC)cc1` (stereo unspecified) to `CCCC(=O)Nc1cc(C(=O)O)ccc1Sc1ccc(C)cc1`, the inhibition falls from 9.27% to -4.31%.

Going from `COc1cccc(C2CC(=O)N3CN(c4cccc(Cl)c4C)CSC3=C2C#N)c1OC` (stereo unspecified) to `COc1ccc(OC)c(C2CC(=O)N3CN(c4ccccc4)CSC3=C2C#N)c1` (stereo unspecified), the inhibition rises from -1.72% to 0.68%.

First: CCc1ccc(N2CSC3=C(C#N)C(c4cccs4)CC(=O)N3C2)cc1 (stereo unspecified)
Second: Cc1ccc(N2CSC3=C(C#N)C(c4cccs4)CC(=O)N3C2)cc1 (stereo unspecified)
The inhibition of the first is higher: 22.1% for the first, 7.29% for the second.

Going from `COc1ccc(N2CSC3=C(C#N)C(c4cc(OC)c(OC)cc4OC)CC(=O)N3C2)c(OC)c1` (stereo unspecified) to `COc1ccc(N2CSC3=C(C#N)C(c4cc(OC)ccc4OC)CC(=O)N3C2)c(OC)c1` (stereo unspecified), the inhibition falls from 15% to -0.31%.

Compared with `CC(=O)OC(C)CS(=O)(=O)c1ccccc1` (stereo unspecified), `CCCCN(C)C(=O)c1ccc(CS(=O)(=O)c2ccccc2C)o1` is lower in inhibition: -4.77% for the first, -5.74% for the second.

Compared with `CCN(c1cccc(C)c1)C(C(=O)Nc1ccc(OC)cc1)c1cc2c(cc1[N+](=O)[O-])OCO2` (stereo unspecified), `COCCNC(=O)C(c1ccncc1)N(C(=O)c1sc(C)nc1C)c1cccc(C)c1` (stereo unspecified) is lower in inhibition: 1.06% for the first, -4.16% for the second.

First: Cc1ccc(C(=O)Nc2cccnc2)cc1[N+](=O)[O-]
Second: O=C(/C=C/c1ccccc1[N+](=O)[O-])c1ccc(F)cc1
The inhibition of the first is lower: -3.36% for the first, 49.5% for the second.

Compared with `CCc1nc(SCc2cccnc2)[nH]c(=O)c1C`, `CCCNc1nc2c(c(=O)[nH]c(=O)n2C)n1Cc1cccc(Br)c1` is higher in inhibition: -4.49% for the first, 1.4% for the second.

Compared with `COc1ccc(CN2C(=O)N(c3ccc(OC)cc3)C(=O)C2CC(=O)Nc2ccccc2)cc1` (stereo unspecified), `COc1ccc(-c2[nH]n(-c3ccc([N+](=O)[O-])cc3)c(=O)c2C=NCc2ccccc2)cc1` is lower in inhibition: 6.5% for the first, -1.64% for the second.

First: NNC(=O)CN1C(c2cccc(Cl)c2)=Nc2ccc(Br)cc2C1c1ccccc1 (stereo unspecified)
Second: COc1ccc(C2=Nc3ccc(C)cc3C(c3ccccc3)N2CC(=O)NN)cc1 (stereo unspecified)
The inhibition of the first is lower: -2.26% for the first, -0.28% for the second.

Going from `COC(=O)CN1C(c2ccc(Cl)cc2)=Nc2ccc(Cl)cc2C1c1ccccc1` (stereo unspecified) to `Cc1ccc(C(=O)/C=C\NCc2ccccc2)cc1`, the inhibition falls from 79.4% to 2.13%.

Compared with `O=C1/C(=C/c2ccc(F)c(F)c2)CSc2sccc21`, `COc1cc(/C=C2/SC(=O)N(Cc3ccccc3Cl)C2=O)ccc1OCc1ccncc1` is lower in inhibition: 12.2% for the first, 3.75% for the second.

First: CCCCNS(=O)(=O)c1ccc2nc(-c3cccs3)cc(C(=O)NCC(OC)OC)c2c1
Second: COC(CNC(=O)c1cc(-c2ccncc2)nc2ccc(S(=O)(=O)N3CCOCC3)cc12)OC
The inhibition of the first is higher: 3.68% for the first, -0.15% for the second.

Going from `COC(=O)c1ccc(Cl)c(NC(=O)NC23CC4CC(CC(C4)C2)C3)c1` to `COC(=O)CCC(=O)NC(=S)Nc1cc(Cl)ccc1Cl`, the inhibition falls from 2.38% to -5.76%.

First: CCCc1cc(=O)oc2cc(C)cc(OCC(=O)O)c12
Second: Cc1ccc(NC(=O)c2cc3c(=O)oc4ccc(C)cc4c3s2)nc1
The inhibition of the first is higher: -0.53% for the first, -3.16% for the second.

Compared with `CN(C)CCc1nn[nH]n1`, `Cc1oc(CC(C)C)cc1C(=O)Nc1cccc2ccccc12` is lower in inhibition: -3.39% for the first, -8.7% for the second.

First: COc1ccc(NC(=O)c2c(F)c(F)c(F)c(F)c2F)cc1Cl
Second: COc1cc(NC(=O)c2ccc(F)cc2)c(OC)cc1Cl
The inhibition of the first is lower: 0.77% for the first, 6.81% for the second.

First: COc1ccc(Nc2nc(N)nc(CN3CCN(c4ccc(F)cc4)CC3)n2)cc1
Second: COc1ccccc1N1CCN(Cc2nc(N)nc(Nc3ccc(C)cc3)n2)CC1
The inhibition of the first is lower: 2.63% for the first, 48.7% for the second.

Compared with `COc1cccc(N2CCN(Cc3nc(N)nc(Nc4ccccc4)n3)CC2)c1`, `COc1ccccc1N1CCN(Cc2nc(N)nc(Nc3ccccc3)n2)CC1` is lower in inhibition: 0.52% for the first, -1.85% for the second.

Going from `CCOC(=O)c1ccc(NC(=S)Nc2cccc(N)n2)cc1` to `CCOc1ccc(NC(=O)CN2C(=O)S/C(=C/c3cccn3C)C2=O)cc1`, the inhibition falls from 59.5% to 0.02%.

First: CCC(C)NC(=O)CCNS(=O)(=O)c1ccc(Br)cc1 (stereo unspecified)
Second: O=C(CSCc1ccccc1)Nc1ccc2c(c1)C(=O)NC2=O
The inhibition of the first is lower: -4.65% for the first, -3.24% for the second.

First: NS(=O)(=O)c1cccnc1Nc1cccc(C(F)(F)F)c1
Second: N#C/C(=C\c1ccc([N+](=O)[O-])cc1)c1ccccn1
The inhibition of the first is lower: 3.67% for the first, 7.55% for the second.

Compared with `Cc1ccc(Oc2nc(-c3cccnc3)nc3ccccc23)c([N+](=O)[O-])n1`, `c1ccc(Oc2nc(-c3cccnc3)nc3ccccc23)cc1` is higher in inhibition: 7.05% for the first, 8.16% for the second.

Compared with `NC(CO)(CO)COCc1ccccc1`, `Cc1ccc(/C=C/C(=O)c2ccccc2)cc1` is higher in inhibition: 5.19% for the first, 10.3% for the second.

Going from `O=C(/C=C/c1ccc(-c2ccccc2)o1)c1ccccc1` to `Cc1ccc(C(=O)/C=C/c2ccc(-c3ccc(C)cc3)o2)cc1`, the inhibition rises from 12.6% to 88.2%.

First: Cc1ccc(/C=C/C(=O)c2ccc(C)cc2)cc1
Second: Cc1ccc(C(=O)/C=C/C(=O)O)cc1
The inhibition of the first is higher: 3.08% for the first, 1.06% for the second.

Going from `C=CCC1(NC(C)c2ccccc2)CCCCC1` (stereo unspecified) to `Cc1ccc2c(c1)CC1(CN2C)C(=O)NC(=O)N(CCc2ccccc2)C1=O` (stereo unspecified), the inhibition falls from -4.87% to -6.53%.

First: Cn1c(=O)[nH]c(=O)c2c1nc(SCC(=O)Nc1ccccc1)n2Cc1ccccc1
Second: CCn1c(-c2cccnc2Cl)nc2cc(Cl)c(Cl)cc21
The inhibition of the first is lower: 4.62% for the first, 13.1% for the second.
